GDH-TPI counter-1 = GDH-TPI coupling enzyme inhibitors, primary screen, artefact control for M. tuberculosis FBA inhibitor project, biochemical, absorbance, full deck; GDH-TPI coupled enzyme counterscreen, NADH absorbance; inhibition, % at 4.8 µM; 1.2% of 360,000 active; in the data active = inhibition above about 30%
BH1578 lux ind = inducers of Vibrio cholerae quorum light production without autoinducers, primary screen, BH1578 luxS cqsA deficient, single point; V. cholerae BH1578 lux reporter, luminescence, 6 h; activation, % at 18.7 µM; 0.16% of 350,000 active; in the data active = activation mostly above about 9.7%, no sharp cut-off
Mtb BioA inh = M. tuberculosis BioA enzyme inhibitors, primary screen, biochemical, plate reader, single point, HTS; 7,8-diaminopelargonic acid synthase BioA (Mycobacterium tuberculosis); purified M. tuberculosis BioA enzyme; inhibition, % at 9.99 µM; 0.096% of 360,000 active; AID 602481, 2012; in the data active = inhibition above about 40%
FBA Mtb inh = Mtb FBA enzyme inhibitors, primary screen, biochemical, fluorescence, strain H37Rv; purified M. tuberculosis FBA, fluorescence read-out; Fructose-bisphosphate aldolase (Mycobacterium tuberculosis (strain ATCC 25618 / H37Rv)), …; AID 588726, 2011; inhibition, % at 1 µM; 2.3% of 360,000 active
Target sequence (P9WQA3 whole entry, looked up): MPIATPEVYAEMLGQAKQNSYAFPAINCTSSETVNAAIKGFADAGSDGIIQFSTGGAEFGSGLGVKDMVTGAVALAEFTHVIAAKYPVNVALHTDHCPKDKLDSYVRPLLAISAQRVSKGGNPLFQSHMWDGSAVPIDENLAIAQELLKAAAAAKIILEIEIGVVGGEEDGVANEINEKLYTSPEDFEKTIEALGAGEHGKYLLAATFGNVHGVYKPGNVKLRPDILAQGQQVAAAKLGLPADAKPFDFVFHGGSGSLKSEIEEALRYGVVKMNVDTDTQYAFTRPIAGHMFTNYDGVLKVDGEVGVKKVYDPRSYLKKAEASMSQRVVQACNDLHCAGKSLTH
Mtb FBA inh conf = M. tuberculosis aldolase blockers, biochemical, fluorescence, strain H37Rv, confirmation; inhibition, % at 1 µM; 78% of 5,600 active; shares compounds with FBA Mtb inh; purified M. tuberculosis FBA, fluorescence read-out
GDH-TPI counter-2 = GDH-TPI coupling enzyme inhibitors, artefact control for M. tuberculosis FBA inhibitor project, biochemical, fluorescence, high throughput. shares compounds with FBA Mtb inh. GDH-TPI coupled enzyme counterscreen. inhibition, % at 1 µM. 81% of 5,600 active. AID 652141, 2013; in the data active = inhibition above about 10%
GDH-TPI DR = GDH-TPI coupling enzyme inhibitors, dose response, artefact control for M. tuberculosis FBA inhibitor project, biochemical, fluorescence, IC50. shares compounds with FBA Mtb inh. GDH-TPI coupled enzyme assay, artifact counterscreen. AID 652145, 2013. IC50, µM. 79% of 170 active; call rule not given here
A number is an active result; . = inactive; / = no result shown; + = active, no number. A selection: hits, their analogues and other compounds. The true share with any hit is near 3%. Rule as the data show it, unless noted: active = inhibition above about 27%; inactive = the rest.

SMILES | GDH-TPI counter-1 | BH1578 lux ind | Mtb BioA inh | FBA Mtb inh | Mtb FBA inh conf | GDH-TPI counter-2 | others
CCOc1ccc(/C=N/NC(=O)c2[nH]ncc2Br)c(O)c1 | . | . | / | . | / | /
COC(=O)C1(C)NC(=O)c2ccccc2N1 (stereo unspecified) | . | . | . | 29.9 | 38.8 | 42.0
CC(=O)Nc1nnc(-c2ccccn2)o1 | . | . | / | 31.2 | + | 152.6
O=C(c1coc(=O)c(Br)c1)N1CCOCC1 | . | . | / | 98 | . | .
CCOc1ccc(-c2nc(C#N)c(NC3CC3)o2)cc1 | . | . | . | 96 | . | .
CCC(C)Sc1ccc(-c2nc3ccc(C)cn3c2NCc2ccccc2)cc1 (stereo unspecified) | . | . | . | 37.8 | 93.8 | 74.5
COc1ccc(NC(=O)CN(C)CC(=O)Nc2ccc(Cl)c(S(=O)(=O)N(C)C)c2)cc1 | . | . | / | . | / | /
COCCn1c(=NC(=O)c2cc(Cl)sc2Cl)sc2cc(S(N)(=O)=O)ccc21 | . | . | . | . | / | /
N#Cc1c(NC(=O)COC(=O)c2nccnc2N)sc2c1CCCC2 | . | . | . | . | / | /
Nc1c(C(=O)NCCc2ccccc2)c2nc3ccccc3nc2n1CCN1CCOCC1 | . | . | . | 27 | 73 | 53
N#Cc1nc(-c2ccccc2)oc1NCc1ccco1 | . | . | . | 101 | 59 | 50
Cc1ccccc1N(CC(=O)N1CCN(c2ccccc2)CC1)S(C)(=O)=O | . | . | . | 28 | 52 | 37
CNC(=O)c1cn2c3c(ccc(Cl)c3c1=O)OC(C)C2 (stereo unspecified) | . | . | . | 37 | . | .
COCCn1cc(C(=O)N2CCCC(C)C2)c2c3ccccc3n(C)c2c1=O (stereo unspecified) | . | . | . | 45 | . | .
CCCN(C)C[C@@H]1Oc2ncc(-c3cccnc3)cc2C(=O)N([C@@H](C)CO)C[C@@H]1C | / | / | . | / | / | /
Fc1cccc2sc(Nc3nnc(-c4ccco4)o3)nc12 | . | . | . | 32.7 | 197.7 | 166.3
COCCn1c(=NC(=O)c2ccc3c(c2)OCCO3)sc2cc(S(N)(=O)=O)ccc21 | 45.0 | . | / | 108.8 | 76.2 | 49.8
Cc1cc(=O)oc2c3c4c(cc12)OCCN4CCC3 | . | . | . | 75.7 | 65.7 | 66.0
C[C@H](O)C#Cc1cnc2c(c1)C(=O)N([C@@H](C)CO)C[C@H](C)[C@H](CN(C)Cc1ccccn1)O2 | / | / | . | / | / | /
CC(OC(=O)c1cc(S(=O)(=O)N2CCOCC2)ccc1F)C(=O)NC1CCCCC1C (stereo unspecified) | . | . | . | 30 | 35 | 27
Cc1cc(=O)oc2cc(OCC(O)Cn3ccnc3)ccc12 (stereo unspecified) | . | . | . | 43 | . | .
COc1ccc(OC)c(/C=N/NC(=O)CCc2n[nH]c(=O)[nH]c2=O)c1 | . | . | / | 60 | 119 | 87
COc1ccc(-c2cc(=O)c3cc(OC)c(OC)cc3[nH]2)cc1 | . | . | . | 58 | 66 | 59
COCCNC(=S)Nc1ccc2nc(N3CCOCC3)cc(C)c2c1 | . | . | . | 51 | . | .
C=C(C)Cn1c(N2CCCC2)nc2c1c(=O)n(C)c(=O)n2C | . | . | . | 33 | 157 | 109
SMILES | GDH-TPI counter-1 | BH1578 lux ind | Mtb BioA inh | FBA Mtb inh | Mtb FBA inh conf | GDH-TPI counter-2 | others
CCOCCCNC(=O)C(NC(=O)CNC(C)=O)c1ccc(Cl)cc1 (stereo unspecified) | . | . | . | . | / | /
COc1ccc2c(c1)nc(NCCO)n2C | . | . | / | 37.4 | 187.3 | 169.9
COc1ccc(NC(=O)C2(C)Cc3c(-c4ccc5c(c4)OCO5)ccnc3O2)cn1 (stereo unspecified) | . | . | . | 42.2 | 168.6 | 123.8
Cc1nc(SCC(=O)N2CCN(c3ccccc3)CC2)c2oc3ccccc3c2n1 | . | . | . | 31 | + | +
COc1ccc(OC)c(/C=C/C(=O)Oc2ccc(C(C)=O)cc2)c1 | . | . | . | 32.7 | 131.8 | 106.8
CCNC(=O)[C@H]1[C@H](CO)[C@H]2Cn3c(ccc(-c4ccccc4F)c3=O)[C@@H]1N2Cc1cccnc1 | / | / | . | / | / | /
O=C(NCc1ccccn1)c1ccc2c(c1)N(Cc1ccccc1)CCS2 | . | . | . | 93.6 | . | .
COc1ccc(-c2nc3cccc(C)n3c2NCC2CCCO2)cc1O (stereo unspecified) | . | . | . | 59 | 134 | 104
COc1ccc(OC)c(/C=N/NC(=O)c2[nH]nc3c2CCc2ccccc2-3)c1 | . | . | / | 45 | + | +
O=C(CCCCCCCCC(=O)N/N=C/c1ccco1)N/N=C/c1ccco1 | . | . | . | . | / | /
COc1ccc(OC)c(/C=N/NC(=O)c2[nH]ncc2Br)c1 | . | . | . | 39 | + | +
COc1ccc(/C=N/NC(=O)c2nc(-c3ccccc3)n(-c3ccccc3)n2)c(O)c1 | . | . | / | . | / | /
Nc1c(C(=O)Nc2ccccc2F)sc2nc(-c3ccco3)ccc12 | 32 | . | . | 40 | 50 | 43
COc1ccc(S(=O)(=O)Nc2ccc3c(c2)C(=O)N([C@H](C)CO)C[C@H](C)[C@@H](CN(C)C(=O)Nc2ccccc2)OCCCC[C@@H](C)O3)cc1 | / | / | . | / | / | /
C[C@@H]1CN([C@H](C)CO)C(=O)CCCn2cc(nn2)CO[C@H]1CN(C)Cc1ccc(Cl)c(Cl)c1 | / | / | . | / | / | /
C[C@H]1CN([C@@H](C)CO)C(=O)CCCn2cc(nn2)CO[C@@H]1CN(C)C(=O)CCCN(C)C | / | / | . | / | / | /
COC(=O)c1ccc(NC(=O)C2CC3CCC2C3)cc1 (stereo unspecified) | . | . | . | . | / | /
CCC(C)(C)n1nnnc1C(c1cc2cc3c(cc2[nH]c1=O)OCO3)N1CCCCC1 (stereo unspecified) | . | . | . | . | / | /
CCCn1c(=N)c(C(=O)NCc2ccc3c(c2)OCO3)cc2c(=O)n3cccc(C)c3nc21 | . | . | . | . | / | /

Bioassay records: PubChem, several laboratories
